Screen size: about 65,000 compounds; about 65 (0.1%) showed an effect of 50% or more. This excerpt belongs to a sample that is enriched for strong results.

For this assay, the target named is Tryptophan--tRNA ligase (Mycobacterium tuberculosis (strain ATCC 25618 / H37Rv)) (UniProt P9WFT3). Put plainly: Biochemical assay for Mt-TrpRS. The assay is classed as functional. Set-up: scale not given: direction of the effect not stated beside the values. The conditions noted are these: 10 µM.
Sequence of Tryptophan--tRNA ligase (Mycobacterium tuberculosis (strain ATCC 25618 / H37Rv)) (P9WFT3 whole entry): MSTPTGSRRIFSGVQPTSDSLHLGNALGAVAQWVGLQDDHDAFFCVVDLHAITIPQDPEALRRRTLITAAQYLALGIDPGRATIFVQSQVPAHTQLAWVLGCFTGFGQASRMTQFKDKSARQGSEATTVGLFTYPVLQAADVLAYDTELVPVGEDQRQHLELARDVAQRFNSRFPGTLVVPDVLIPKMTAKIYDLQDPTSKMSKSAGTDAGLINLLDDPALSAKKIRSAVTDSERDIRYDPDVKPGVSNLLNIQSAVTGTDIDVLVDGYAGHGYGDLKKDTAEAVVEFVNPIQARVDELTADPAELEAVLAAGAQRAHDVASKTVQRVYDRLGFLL
In the case of `Cc1ccc(CN2CC(C(=O)NC(C)C)C3(CCOCC3)C2)s1` (stereo unspecified), the Percent Effect came to 0.402%.

For the compound `CCc1nnc(CN2CCCCC2Cn2cncn2)o1` (stereo unspecified), the Percent Effect amounted to 75.1%.

Consider `CC(NCc1c(C(C)C)nn(C)c1N1CCOCC1)C(N)=O` (stereo unspecified), for which the Percent Effect came out at -6.01%.

On to `Fc1ccc(-c2nc(CN3CCCCC3Cn3cncn3)co2)cc1` (stereo unspecified), for which the Percent Effect is -4.8%.

For `Cc1cnn(CC2CCCCN2Cc2nc(N)c3ccccc3n2)c1` (stereo unspecified), the Percent Effect turned out to be 1.18%.

As to `CC(C(=O)NCc1ccc(N2CCCC2)nc1)S(C)(=O)=O` (stereo unspecified), the Percent Effect came to 59.5%.

With `Cc1ccc(N2C[C@@H]3CN(C(=O)c4ccccc4)CCO[C@@H]3C2)nn1`, the Percent Effect is 12.7%.

As for `Cc1nc(CN(Cc2cccs2)C2CCS(=O)(=O)C2)oc1C` (stereo unspecified), the Percent Effect was 1.07%.

As to `CCN(CC)S(=O)(=O)N1CCCC(c2ncc3c(n2)CCN(C)C3)C1` (stereo unspecified), the Percent Effect worked out at 50.2%.

Take `CN(Cc1nnc2n1CCC2)C(=O)c1ccc2c(c1)OCCCO2`: the Percent Effect is 19.8%.

As to `CN(C)C(=O)CN1C[C@@H]2CC[C@H](C1)N(Cc1c(F)cccc1Cl)C2`, the Percent Effect was 2.26%.

As for `NC(=O)CN1CCC(c2noc3cc(F)ccc23)CC1`, the Percent Effect was 76.4%.

As for `CC(c1ccc2c(c1)OCO2)N1Cc2nc(N(C)C)ncc2C1=O` (stereo unspecified), the Percent Effect was 4.59%.

In the case of `c1cc(CNCC2CNc3ccnn3C2)cc(Cn2cccn2)c1` (stereo unspecified), the Percent Effect is 2.73%.

Turning to `CC(C)c1nc(CN2CCCC(Cn3cncn3)C2)cs1` (stereo unspecified), the Percent Effect worked out at 61.3%.

`N#Cc1cn[nH]c1NCc1cc(I)cc(I)c1O`: the Percent Effect is 3.89%.

For the compound `CNC(=O)N1CC[C@@H]2CN(CCc3cccc(OC)c3)S(=O)(=O)[C@@H]2CC1`, the Percent Effect came to -3.31%.

On to `CCn1ncc(CN2CCC(c3ncc(Cl)cc3S(C)(=O)=O)CC2)c1C`, for which the Percent Effect came to -1.24%.

Consider `COC(=O)c1ncccc1N1CCCCC1`, for which the Percent Effect is 0.136%.

As to `CCN(CCCNCc1c(C)nn(C)c1N(C)C)S(C)(=O)=O`, the Percent Effect is -2.27%.

For the compound `CN(Cc1ccco1)[C@@H]1CN(C(=O)c2ccnnc2)C[C@@H]2CCCO[C@@H]21`, the Percent Effect is 4.52%.

`O=C(CC1CC1)N1CCC2(CC1)CN(Cc1cccnc1)C(=O)CO2`: the Percent Effect was -3.48%.

Regarding `Cn1cccc1CNC(=O)CCCc1nnc2ccccn12`, the Percent Effect was found to be 224%.

Take `Cc1cc(C)n(CC2CCCN2C(=O)Cc2c(C)noc2C)n1` (stereo unspecified): the Percent Effect was -1.17%.

For `CCn1cnnc1CNC(=O)NC(c1ccccc1)C1CCCC1` (stereo unspecified), the Percent Effect is 0.594%.

Take `CS(=O)(=O)N1CC[C@]2(O)CCN(c3cc(C#N)ccn3)C[C@@H]2C1`: the Percent Effect came to -1.89%.

Regarding `CNC(=O)c1nc(CN2CCOC(C(F)(F)F)C2)no1` (stereo unspecified), the Percent Effect worked out at 69.6%.

Turning to `CC(=O)c1cccc(NC(=O)N(CC(F)F)C2CC2)c1`, the Percent Effect was 4.27%.

On to `Cc1ccc(O)c(CNc2cccc(OCCF)c2)n1`, for which the Percent Effect came to -4.08%.

Take `COCC(=O)N1C[C@@H](c2cccc(F)c2)[C@H]2[C@H]1CCCCCN2C(C)=O`: the Percent Effect was 9.95%.

As for `CCN(CC1CCOC1)C(=O)c1cc(F)ccc1N1CCN(C)CC1` (stereo unspecified), the Percent Effect was found to be 68.2%.

For the compound `CCn1c(SC)nnc1C1CCN(C(=O)N2CCCC2)CC1`, the Percent Effect was -3%.

In the case of `O=S1(=O)CCC(N(Cc2nc3ccccc3o2)Cc2cccs2)C1` (stereo unspecified), the Percent Effect worked out at 57%.

Consider `Cc1occc1C(=O)N1C[C@@H]2CCCO[C@@H]2[C@H](N(C)Cc2ccco2)C1`, for which the Percent Effect amounted to 1.95%.

Take `Cc1ncsc1C(=O)N(Cc1ccccc1)C1CC1`: the Percent Effect came to -6.55%.

On to `O=S1(=O)CCC(N(Cc2nc(-c3ccccn3)no2)Cc2cccs2)C1` (stereo unspecified), for which the Percent Effect was -6.38%.

Take `CC(=O)N1CC2(CCN(Cc3ccc(Cl)cc3)CC2)Cc2ccccc21`: the Percent Effect was determined as -5.45%.

As to `N#Cc1cn[nH]c1NCc1cc(Br)ccc1O`, the Percent Effect was 288%.

Consider `CC(c1ccncc1)N1Cc2nc(N(C)C)ncc2C1=O` (stereo unspecified), for which the Percent Effect was determined as 0.86%.

On to `CCCN(CC)c1ccc(C(=O)N2CCCC2c2cnn(C)c2)cn1` (stereo unspecified), for which the Percent Effect stood at -3.89%.

In the case of `Cc1nnc(NC(=O)NC(C)Cn2cccn2)s1` (stereo unspecified), the Percent Effect was -5.8%.

Turning to `Cc1cc(NC(=O)CN2CCc3cncnc3C2)on1`, the Percent Effect is 2.85%.

With `C=Cn1ncc(CN2CCC(c3ncc(Cl)cc3S(C)(=O)=O)CC2)c1C`, the Percent Effect stood at 67.3%.

On to `CC(C)c1nc(C2CCCN2C(=O)c2cnns2)no1` (stereo unspecified), for which the Percent Effect amounted to -5.71%.

For `c1ccc(Cn2cccn2)c(CNCC2CNc3ccnn3C2)c1` (stereo unspecified), the Percent Effect is 6.16%.

For the compound `CC(C)N(C)CC(=O)N(C)C(c1cccc(F)c1)c1ccccn1` (stereo unspecified), the Percent Effect worked out at 94.7%.

With `COc1ccc(Cc2nnc(NC(=O)C3CC34CCC4)s2)cc1OC` (stereo unspecified), the Percent Effect was determined as 1.5%.

On to `Cc1nn(C)c(N(C)C)c1CNCCNS(C)(=O)=O`, for which the Percent Effect was determined as -3.19%.

For `O=C(c1ccccc1)N1CC[C@H]2C[C@H](c3nccs3)O[C@@H]2C1`, the Percent Effect was determined as 0.277%.

For the compound `COCCNC(=O)[C@H]1C[C@@H]2CCN(c3ccccc3)C[C@H]2O1`, the Percent Effect stood at 6.99%.

On to `COc1ccccc1OCCc1nnc(NC(=O)C2CC23CCC3)s1` (stereo unspecified), for which the Percent Effect came out at 72.7%.

Regarding `O=C(C1=CCCC1)N1CCO[C@H]2[C@@H](OCC3CC3)CC[C@@H]21`, the Percent Effect is 0.105%.

Take `CC(C)OCCCNC(=O)CS(=O)(=O)Cc1ccc(C(C)C)cc1`: the Percent Effect came out at 2.32%.

Turning to `O=C1C[C@H]2[C@@H](CCN2C(=O)c2ccoc2)N1CCN1CCOCC1`, the Percent Effect amounted to 2.55%.

For `O=C(COc1cccc(Br)c1)N1CCOCC1c1ncon1` (stereo unspecified), the Percent Effect worked out at -4.77%.

Take `O=C(c1ccc(F)c(F)c1)N1C[C@H]2CNC[C@H]2C1`: the Percent Effect was -6.39%.

As to `CCc1cnc(N2C[C@H]3C[C@H](C(=O)NC)[C@@H](C2)O3)nc1`, the Percent Effect turned out to be -4.37%.

For the compound `Cc1ncoc1C(=O)N1C[C@H]2CCC[C@@]2(COCC2CCOCC2)C1`, the Percent Effect is -1.66%.

In the case of `c1cnnc(N2CCCC(NCc3nc(-c4cccs4)no3)C2)c1` (stereo unspecified), the Percent Effect was -1.29%.

Turning to `COc1ccc(CCc2nnc(NC(=O)C3CC34CCC4)s2)cc1OC` (stereo unspecified), the Percent Effect was -2.9%.

Take `CN(C)c1ncccc1CNC(=O)N1CCCC1CN1CCCCC1` (stereo unspecified): the Percent Effect was -0.719%.

Regarding `COCCNC(=O)Cn1ccc2sc(C)cc2c1=O`, the Percent Effect was 0.44%.

Turning to `CC(NC(=O)C1CCCCC1)c1cc(O)nc(-c2cccnc2)n1` (stereo unspecified), the Percent Effect was 0.0653%.

Consider `CC(C)(C)c1nc(CN2CCCC(Cn3cncn3)C2)cs1` (stereo unspecified), for which the Percent Effect was 3.52%.

`CC(=O)N1[C@H](CN(C)C)C[C@@H]2CN(C(=O)c3cccn3C)CC[C@@H]21`: the Percent Effect came to -8.29%.

As to `CCNC(=O)[C@@H]1C[C@@H](N)CN1C(=O)c1cc2ccccc2[nH]1`, the Percent Effect is 2.18%.

Values taken from ChEMBL document CHEMBL3988442, “University of Dundee, Small-Polar-MMV Screening Library” (2021).
